Screens deposited in PubChem by several laboratories.
CYP2C9 inhib = blockers of cytochrome P450 2C9 activity – biochemical, luminescence, ADME assay, primary screen | CYP2C9 Supersomes, luciferin-H conversion | hit rate 20% among 96,000 | P11712 | inhibition, % at 5 µM;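 active = blocking of liver enzyme CYP2C9 beyond about 50% at 5 µM, limit read from the data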
Target sequence (P11712 whole entry, looked up): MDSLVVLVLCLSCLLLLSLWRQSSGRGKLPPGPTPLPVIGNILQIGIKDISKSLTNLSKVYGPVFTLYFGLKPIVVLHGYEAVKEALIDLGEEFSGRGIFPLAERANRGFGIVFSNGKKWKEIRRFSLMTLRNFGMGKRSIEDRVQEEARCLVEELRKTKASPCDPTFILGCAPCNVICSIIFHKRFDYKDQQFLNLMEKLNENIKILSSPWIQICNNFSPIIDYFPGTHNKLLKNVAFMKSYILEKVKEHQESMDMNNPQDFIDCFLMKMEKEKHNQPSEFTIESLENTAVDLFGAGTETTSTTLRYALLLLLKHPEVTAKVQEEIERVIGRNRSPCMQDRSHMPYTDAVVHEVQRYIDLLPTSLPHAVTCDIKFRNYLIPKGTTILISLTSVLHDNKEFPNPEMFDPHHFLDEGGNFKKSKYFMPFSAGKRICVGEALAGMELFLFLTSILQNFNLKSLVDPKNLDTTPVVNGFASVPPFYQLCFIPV
D1 allo mod = D1 CRE-luciferase signal change, two-sided – cell-based, HEK293 D1, dopamine EC30, D1 allosteric modulator project, primary screen; D(1A) dopamine receptor (Homo sapiens), P21728; dopamine EC30 potentiation; actives deviate in either direction; B-score at 10 µM; hit rate 5.9% among 58,000; AID 641, 2007;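 active = luminescence count or its row- and column-corrected plate score outside the 99.7% band of the plate's sample wells, on either side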
CYP2C19 activ = human CYP2C19 activators, primary screen, biochemical, luminescence; 96,000 tested, under 10 active; recombinant CYP2C19, luciferin-H EGE luminescence; hits give high values; 0 = fully inhibited enzyme, 1 = untreated enzyme; Cytochrome P450 2C19 (Homo sapiens), P33261; activation factor at 5 µM;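 active = activation factor of at least 2 at 5 µM in the primary screen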
CYP2C9 activ = human CYP2C9 activators, primary screen, biochemical, luminescence; Cytochrome P450 2C9 (Homo sapiens), P11712; recombinant CYP2C9, luciferin-H conversion; hits give high values; factor 1 = untreated enzyme, 0 = blocked; activation factor at 5 µM; hit rate 1.4% among 96,000; AID 1024, 2008;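 active = activation factor of 2 or more for CYP2C9 at a 5 µM dose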
CYP2C19 inhib = blockers of cytochrome P450 2C19 activity – biochemical, luminescence, ADME assay, primary screen | P33261 | CYP2C19 Supersomes, luciferin-H EGE luminescence, 30 min | inhibition, % at 5 µM | hit rate 21% among 96,000 | AID 778, 2007;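 active = CYP2C19 inhibition above a set limit at 5 µM in the primary screen, cut at about 50% in these data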
hDAT+cocaine = changed hDAT dopamine uptake under cocaine IC80, either direction, primary screen, cocaine antagonist project, cell-based, LLC-PK1 hDAT, [14C]-dopamine uptake, MLSMR | AID 449768, 2010 | hit rate 1.3% among 110,000 | Sodium-dependent dopamine transporter (Homo sapiens), Q01959 | LLC-PK1 hDAT cells, [14C]-dopamine uptake with cocaine IC80; actives deviate in either direction | B-score at 10 µM;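 active = Z score or B-score, a plate-position-corrected score, falls beyond the plate's 99.7% confidence bounds, in either direction; inactive = both scores lie inside the 99.7% bounds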
D1 mod confirm = D1 receptor positive allosteric modulators, retest, confirmation, cell-based, HEK293 D1, CRE-luciferase, duplicate. dopamine EC30 potentiation; hits give high values. hit rate 88% among 2,200. luminescence at 10 µM. shares compounds with D1 allo mod;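 active = luminescence in either of two replicates above the same-plate mean plus 3 SD of the low-dose dopamine control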
D1 no dopamine = D1 receptor agonism without dopamine, confirmation, mechanism study for D1 allosteric modulator project, cell-based, HEK293 D1, CRE-luciferase, secondary assay 1. luminescence, no dopamine; hits give high values. shares compounds with D1 allo mod. hit rate 0.8% among 1,900. luminescence at 10 µM; in the data active = luminescence above about 3900
Isoprot counter = isoproterenol response counter-screen activity for D1 modulators | calls only at 10 µM | shares compounds with D1 allo mod | AID 647 | hit rate 63% among 2,200 | HEK293 D1 CRE-luciferase, isoproterenol EC30 counter-screen;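 active = luminescence in either replicate above plate mean of wells with a partly effective reference agonist dose plus 3 SD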;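 also: isoproterenol raises cAMP through native beta-adrenoceptor Gs so signal bypasses D1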
Hits are given with their value; 0 = inactive; - = no result given; + = active, no number. Sampled rows, rich in hits. Any-hit rate of the full collection: about 28%.

SMILES	CYP2C9 inhib	D1 allo mod	CYP2C19 activ	CYP2C9 activ	CYP2C19 inhib	hDAT+cocaine	D1 mod confirm	D1 no dopamine	Isoprot counter
CN(C)CCC(=O)c1ccc2c(c1)OCO2	0	0	0	0	0	0	-	-	-
CCn1cc(C(=O)NCc2ccc3c(c2)OCO3)c(=O)c2cc(S(=O)(=O)N3CCOCC3)ccc21	0	3.7	0	0	0	0	10664	0	+
CC12CC(c3ccccc3O1)C(C(=O)N1CCOCC1)C(=O)N2 (stereo unspecified)	0	3.3	0	0	0	0	0	0	0
COc1ccc(CCN(Cc2cc3cc(C)ccc3[nH]c2=O)C(=O)N2CCCC2)cc1OC	98	9.1	0	0	0	0	13088	0	+
CC(C)CC1(C)NC(=O)NC1=O (stereo unspecified)	0	3	0	0	0	0	0	0	0
c1ccc2nc3c(nc2c1)c1ccccc1n3CCN1CCOCC1	0	9.5	0	0	0	0	18764	0	+
C/C(Cl)=C\Cn1c(Nc2ccccc2)nc2c1c(=O)n(C)c(=O)n2C	0	14	0	0	0	0	11964	-	+
COC(=O)C1=C(C)N(Cc2ccco2)C(=O)N[C@@H]1c1ccco1	-	-	-	-	-	0	-	-	-
O=C(NCCc1ccccc1)[C@@H]1CC=C[C@@H]2CCN(C3CCCCC3)C(=O)[C@@H]21	-	-	-	-	-	0	-	-	-
Cc1cc2oc(=O)cc(COC(=O)c3cccc(N(C)C)c3)c2cc1C	-	0	-	-	-	-	-	-	-
Cc1ccc(Cn2c(CN(C)Cc3ccccc3)nc3c2c(=O)n(C)c(=O)n3C)cc1	94	4.9	0	0	78	0	8728	0	+
Fc1ccccc1N1CCN(c2cnc3ccccc3n2)CC1	0	-	0	0	0	0	-	-	-
COC(=O)c1c(NC(=O)CN2C(=O)c3ccccc3C2=O)sc(Cc2ccc3c(c2)OCO3)c1C	-	-	-	-	-	0	-	-	-
COc1ccc(-c2cnc(N)nc2-c2ccc(OC)cc2O)cc1	0	14	0	0	0	0	16148	-	+
Cc1cc(C)n(C(=O)C23CC4CC(CC(C4)C2)C3)n1	0	0	0	0	0	0	-	-	-
N#Cc1cn(-c2ccccc2)nc1-c1ccccc1	0	5.7	0	0	0	0	9992	0	0
N#CC1=C(N)Oc2n[nH]c(-c3cccs3)c2C1C1CCCCC1 (stereo unspecified)	0	-	0	0	0	0	-	-	-
N#Cc1nc(-c2ccco2)oc1N1CCCC1	0	4	0	0	0	0	11548	-	+
CCCCCSc1nc2c(cnn2-c2ccccc2)c(=O)[nH]1	0	2.95	0	0	0	0	13144	0	0
Cc1cc(N(C)C)c(C#N)c(NCc2ccccc2)n1	0	0	0	0	0	0	-	-	-
Fc1ccc(-c2cc(C(F)(F)F)nc(NCC3CCCO3)n2)cc1 (stereo unspecified)	0	5.5	0	0	0	0	8052	-	0
O=C(O)c1cnc(-c2ccccc2)nc1Sc1ccccc1	0	-	0	0	0	0	-	-	-
Cc1cc(C)cc(N(CC(=O)NC2CCCCC2)C(=O)CCC(=O)Nc2cc(C)ccn2)c1	0	0	0	0	0	-	-	-	-
CN(c1ccccc1)c1nc(N2CCCC2)nc(-n2ccnc2)n1	0	4.9	0	0	0	0	11496	0	+
O=C(CSCC(=O)NCc1ccco1)NCc1ccco1	0	0	0	0	0	0	-	-	-
SMILES	CYP2C9 inhib	D1 allo mod	CYP2C19 activ	CYP2C9 activ	CYP2C19 inhib	hDAT+cocaine	D1 mod confirm	D1 no dopamine	Isoprot counter
Cc1ccc(CNc2oc(-c3ccco3)nc2C#N)cc1	-	27	-	-	-	-	18284	0	+
CCn1cc(C(=O)NCCCN(C)c2ccccc2)c(=O)c2cc(S(=O)(=O)N(C)C)ccc21	0	5.56	0	0	0	0	8908	0	+
N#CCSc1ncnc2sc3c(c12)CCC3	0	4.9	0	0	0	0	12888	0	0
COc1ccc(C(=O)c2ccc(Cl)cc2Cl)cc1	0	-	0	0	0	0	-	-	-
COc1cccc(C2=CC(c3ccc(OC)c(OC)c3OC)n3nnnc3N2)c1 (stereo unspecified)	81	19	0	0	52	0	12516	-	+
CCCCN(C)C(=O)c1coc(=O)c2ccccc12	0	3.1	0	0	0	0	0	-	0
Cc1ccc(S(=O)(=O)N2CCN(S(=O)(=O)N(C)C)CC2)c(C)c1	0	-	0	0	0	0	-	-	-
CSc1nnc2n(-c3ccccc3)c(=O)c3c4c(sc3n12)CCC4	0	17	0	0	0	0	18696	0	+
COc1ccccc1OCC(=O)NCc1ccco1	0	-	0	0	0	0	-	-	-
CCCn1nc(NS(C)(=O)=O)c2cc3cccc(C)c3nc21	65.4	16.3	0	0	0	0	16772	0	+
Nc1nonc1-n1nnc(C(=O)c2ccccc2)c1-c1ccccc1	90.9	4.29	0	0	98.1	0	9084	0	0
CSc1nnc(N(CCC#N)CCC#N)s1	0	0	0	0	0	0	-	-	-
COCCCNc1nc2c(-c3cccc(C)c3)nnn2c2ccccc12	-	-	-	-	-	0	-	-	-
CSCCC(C(=O)OCC(=O)c1ccc(C)c(C)c1)N1C(=O)c2cc(Cl)c(Cl)cc2C1=O (stereo unspecified)	0	-	0	0	0	0	-	-	-
O=C(Nc1cccc(C(F)(F)F)c1)c1cccnc1N1CCN(CCO)CC1	0	0	0	0	0	0	-	-	-
CC(C)=CCC12Oc3cc(O)ccc3C1(O)Oc1cc(O)c([C@H]3C=C(C)CC(c4ccc(O)cc4O)[C@H]3C(=O)c3ccc(O)cc3O)c(O)c1C2=O (stereo partly specified)	-	-	-	-	-	0	-	-	-
CCn1nc(NC(=O)c2ccncc2)c2cc3ccccc3nc21	67	11	0	0	70	0	15352	0	+
O=C(C1=C[C@H](c2csc3ccccc23)C[C@H](OCc2ccc(CO)cc2)O1)N1CCN(Cc2ccc3c(c2)OCO3)CC1	-	-	-	-	-	0	-	-	-
Cn1cnnc1SCC(=O)c1c[nH]c2ccccc12	0	0	0	0	0	0	-	-	-
